{"source": "PubChem BioAssay (NCATS)", "note": "Inconclusive results are not listed. A number with no mark means an inactive call. Activity calls are given as the source filed them. Calls follow the shape of the dose curve; as a rule, active = well fitted cell-killing curve with a large enough effect; inconclusive = small, poorly fitted or top-dose-only effect, or effect the other way; inactive = flat fitted curve, though single readings scatter. % is scaled to controls: 0 for no effect and ±100 for the full control effect; potency is read from the fitted curve at half-maximal effect.", "data": [{"assay": "qHTS of pediatric cancer cell lines to identify multiple opportunities for drug repurposing: Confirmatory screen for Rh18 cells (AID 1347125); also: nearly all actives have a fitted effect of over 55% in size", "conditions": "Rh18 rhabdomyosarcoma cells, viability; series mostly up to 45.9 µM; activity change, negative = cytotoxic: at the top concentration", "source_text": "Drug repurposing or repositioning has been offered as a strategy for drug development in oncology programs. This approach has special potential for childhood cancers and other rare or orphan diseases, where the expected return on new drug development has been a disincentive to pharmaceuticals.\nIn this project we exploit the poly-pharmacology of drugs to discover new indications via phenotypic screening of a panel of 19 well-characterized cell lines derived from solid tumors seen in children and adolescents. The goal is to identify approved drugs with previously unrecognized anticancer properties that has the potential to reveal new mechanisms and biological processes involved in carcinogenesis or drug resistance. We employed a titration-based paradigm (quantitative high-throughput screening or qHTS), where all compounds were tested at multiple concentrations for their effect on cell viability. Concentration-response curves (CRCs) were derived directly from the primary screen, and both potency and efficacy values were used to identify compounds with robust bioactivity profiles. We screened the NIH Chemical Genomics Center (NCGC) Pharmaceutical Collection (NPC) and Mechanism Interrogation Plate (MIPE) small molecule collections of approved and investigational compounds against these cell lines; and measured metabolically active cells after 48 hours of compound treatment as a proxy for cell viability.\nAssay Submitter: Nathalia J. Martinez, National Center for Advancing Translational Sciences, National Institutes of Health, Rockville, MD, USA; email: natalia.martinez@nih.gov\n[1] Shen, M et al. Quantitative high-throughput phenotypic screening of pediatric cancer cell lines identifies multiple opportunities for drug repurposing. Oncotarget 2017 Dec 19;9(4):4758-4772. PMID 29435139.\nThe cells were obtained from University of North Carolina (UNC), Pediatric Preclinical Testing Program (PPT), and Coriell Institute (CI).\nqHTS cell viability assay:\nCells were assayed in growth media at a density of 500-1,000 cells/well. Five microliters of cells were dispensed into 1,536-well, white, solid-bottom, TC-treated plates (Greiner Bio One) using a multidrop dispenser and incubated at 37 degrees C, 5% CO2, under a humidified atmosphere for 5 hours. Twenty-three nanoliters of compounds and controls (neutral control DMSO or positive control bortezomib at final concentration of 2.3 µM) were subsequently transferred by Kalypsys pintool. For primary screens, the MIPE collection was tested at 11-point dilutions (final concentrations range from 0.78 nM to 46 µM) and the NPC collection at 8-point dilutions (final concentrations range from 0.59 nM to 46 µM). Compounds tested in follow-up screens were assayed at 11-point dilutions. Cells were incubated for 48 hours, followed by addition of 3 µL of CellTiter-Glo (Promega). After a 15 min incubation at room temperature, samples were analyzed for luminescence intensity using a ViewLux High-throughput CCD imager equipped with clear filters.", "units": {"activity change, negative = cytotoxic": "%"}, "values": [{"molecule": "C=C1C(=CC=C2CCC[C@]3(C)[C@@H]([C@H](C)C=C[C@H](C)C(C)C)CC[C@@H]23)C[C@@H](O)C[C@@H]1O", "activity change, negative = cytotoxic": -25.1}, {"molecule": "COc1ccc(C=Cc2cc(OC)c(OC)c(OC)c2)cc1O", "activity change, negative = cytotoxic": -1.58}, {"molecule": "COc1ccc(OC)c(-c2nnc3ccc(-c4ccc(OC)c(O[C@@H]5CCOC5)c4)nn23)c1", "activity change, negative = cytotoxic": -24}, {"molecule": "CNC(=O)c1ccc(N2C(=S)N(c3cnc(C#N)c(C(F)(F)F)c3)C(=O)C23CCC3)cc1F", "activity change, negative = cytotoxic": -16}, {"molecule": "C[C@@H](Oc1cc(-c2cnn(C3CCNCC3)c2)cnc1N)c1c(Cl)ccc(F)c1Cl", "Potency": "18.5 µM (active)"}, {"molecule": "Cc1c(Cn2c(C)nc3c(C(=O)O)cc(N4CCOCC4)cc32)cccc1C(F)(F)F", "activity change, negative = cytotoxic": 4.66}, {"molecule": "CC(C)CC(=O)Nc1n[nH]c2c1CN(C(=O)C1CCN(C)CC1)C2(C)C", "activity change, negative = cytotoxic": -25.7}, {"molecule": "CCNC(=O)Nc1ccc2ncc(Nc3ccc(C)cc3)nc2n1", "activity change, negative = cytotoxic": 7.86}, {"molecule": "CC=C1NC(=O)[C@H]2CSSCCC=C[C@H](CC(=O)N[C@H](C(C)C)C(=O)N2)OC(=O)[C@H](C(C)C)NC1=O", "activity change, negative = cytotoxic": 11.1}, {"molecule": "Cc1cnc(-c2cnc(NCCNc3ccc(C#N)cn3)nc2-c2ccc(Cl)cc2Cl)[nH]1", "activity change, negative = cytotoxic": -13.9}, {"molecule": "CC(=O)Nc1nc(C)c(-c2ccc(Cl)c(S(=O)(=O)NCCO)c2)s1", "Potency": "11.7 µM (active)"}, {"molecule": "O=C(C=Cc1cccnc1)NCCCCC1CCN(C(=O)c2ccccc2)CC1", "activity change, negative = cytotoxic": -1.83}, {"molecule": "Nc1ccccc1NC(=O)c1ccc(CNc2nccc(-c3cccnc3)n2)cc1", "Potency": "1.17 µM (active)"}, {"molecule": "CC=CC1=C(C(=O)O)N2C(=O)[C@H](NC(=O)[C@H](N)c3ccc(O)cc3)[C@@H]2SC1", "activity change, negative = cytotoxic": 17.3}, {"molecule": "COc1cccc2nc(-c3cccs3)nc(NN3C(=O)C=C(C)C3=O)c12", "Potency": "20.8 µM (active)"}, {"molecule": "CC(C)(C)OC(=O)Nc1ccc(-c2cc(C(=O)NCCCCCCC(=O)NO)no2)cc1", "Potency": "4.65 µM (active)"}, {"molecule": "CN(C)CC(C)(C)CNc1nn2c(-c3ccccc3)nnc2cc1C1CCC1", "activity change, negative = cytotoxic": -25}, {"molecule": "Cc1cnc(Nc2ccc(F)cc2Cl)nc1-c1c[nH]c(C(=O)N[C@H](CO)c2cccc(Cl)c2)c1", "activity change, negative = cytotoxic": -80.4}, {"molecule": "COc1c(OCCCN2CCOCC2)ccc2c3n(c(=NC(=O)c4cnc(N)nc4)nc12)CCN3", "Potency": "0.644 µM (active)"}, {"molecule": "CC1(C)CCC(c2ccc(Cl)cc2)=C(CN2CCN(c3ccc(C(=O)NS(=O)(=O)c4ccc(N[C@H](CCN5CCOCC5)CSc5ccccc5)c(S(=O)(=O)C(F)(F)F)c4)cc3)CC2)C1", "activity change, negative = cytotoxic": 3.39}, {"molecule": "O=C(Cc1ccc(-c2ccc(OCCN3CCOCC3)cc2)cn1)NCc1ccccc1", "activity change, negative = cytotoxic": -11.6}, {"molecule": "CCN1CCN(Cc2ccc(-c3cc4c(N[C@H](C)c5ccccc5)ncnc4[nH]3)cc2)CC1", "Potency": "33.9 µM (active)"}, {"molecule": "CN1CCN(c2cc(C(=O)Nc3ccc4c(c3)-c3c(c(C(N)=O)nn3-c3ccc(F)cc3)CC4)c(Cl)cn2)CC1", "Potency": "26.1 µM (active)"}, {"molecule": "Cc1c(C)n(Cc2ccc(-c3ccccc3C(=O)O)cc2)c2ccc(C(=O)N[C@@H](C)c3ccc([N+](=O)[O-])cc3)cc12", "activity change, negative = cytotoxic": -2.31}, {"molecule": "Cn1c2ccccc2c2c3c(c4c5ccccc5n(CCC#N)c4c21)CNC3=O", "activity change, negative = cytotoxic": -23.8}, {"molecule": "Cc1ccc(C(=O)Nc2ccc(CN3CCN(C)CC3)c(C(F)(F)F)c2)cc1C#Cc1cnc2cccnn12", "Potency": "10.4 µM (active)"}, {"molecule": "Cc1c(CN2CCN(S(C)(=O)=O)CC2)sc2c(N3CCOCC3)nc(-c3cnc(N)nc3)nc12", "Potency": "1.04 µM (active)"}, {"molecule": "Nc1ccccc1NC(=O)c1ccc(CNC(=O)OCc2cccnc2)cc1", "Potency": "7.59 µM (active)"}, {"molecule": "CC(C)(O)c1cc2nc(-c3cnc(N)nc3)nc(N3CCOCC3)c2s1", "Potency": "1.65 µM (active)"}, {"molecule": "Cc1[nH]c2ccccc2c1CCNCc1ccc(C=CC(=O)NO)cc1", "Potency": "0.165 µM (active)"}, {"molecule": "CN1CC[C@@H](c2c(O)cc(O)c3c(=O)cc(-c4ccccc4Cl)oc23)[C@@H](O)C1", "Potency": "1.17 µM (active)"}, {"molecule": "Cc1ccc(C(=O)Nc2cccc(C(F)(F)F)c2)cc1-c1ccc2nc(NCCN3CCOCC3)ncc2c1", "Potency": "7.37 µM (active)"}, {"molecule": "CC1(C)OC2=C(C(=O)c3ccccc3C2=O)[C@H](NCc2ccccc2)[C@H]1O", "Potency": "7.37 µM (active)"}, {"molecule": "CS(=O)(=O)N1CCN(Cc2cc3nc(-c4cccc5[nH]ncc45)nc(N4CCOCC4)c3s2)CC1", "Potency": "1.07 µM (active)"}, {"molecule": "NC(=O)Nc1cc(-c2cccc(F)c2)sc1C(=O)N[C@H]1CCCNC1", "Potency": "6.57 µM (active)"}, {"molecule": "Cc1ccc(-c2ncn(-c3ccc(Nc4nccc(-c5cccc(N6CCOCC6)c5)n4)cc3)n2)cn1", "Potency": "0.107 µM (active)"}, {"molecule": "O=C(Nc1cc(C(F)(F)F)cc(C(F)(F)F)c1)c1cc(Cl)ccc1O", "Potency": "3.69 µM (active)"}, {"molecule": "CCC1=C[C@@H]2CN(C1)Cc1c([nH]c3ccccc13)[C@@](C(=O)OC)(c1cc3c(cc1OC)N(C)[C@@H]1[C@@](O)(C(=O)OC)[C@H](OC(C)=O)[C@]4(CC)C=CCN5CC[C@]31[C@@H]54)C2", "activity change, negative = cytotoxic": -13.9}, {"molecule": "C=CC(=O)Nc1cccc(Oc2nc(Nc3ccc(N4CCN(C)CC4)cc3OC)ncc2Cl)c1", "Potency": "20.8 µM (active)"}, {"molecule": "NC(=O)c1cccc2cn(-c3ccc([C@@H]4CCCNC4)cc3)nc12", "activity change, negative = cytotoxic": -13}]}]}
